Source: PubChem BioAssay
Pf Dd2 growth: P. falciparum Dd2 growth inhibition. SYBR Green, 72 h; active compounds read low. activity change, % at 10 µM. hit rate 2.3% among 94,000; in the data active = activity change below about -80%; inconclusive = no clear call, values can overlap the other calls
C diff growth: blocks growth of Clostridium difficile | Clostridium difficile clinical isolate growth, OD600, 24 h; active compounds read low | growth activity, negative = inhibition, % at 16 µg/mL (by protocol) | hit rate 0.25% among 86,000;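 active = mean growth activity at or below -80% and every replicate also at or below -80%; inconclusive = mean at or below -80% but some replicate above -80%; inactive = mean growth activity above -80%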;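 note: 0% = DMSO wells and -100% = levofloxacin 16 µg/mL wells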
T cruzi growth: blocks T. cruzi growth in NIH3T3 culture. T. cruzi beta-gal in NIH3T3, GalScreen luminescence, 90 h. inhibition, % at 8.34 µM. hit rate 5.9% among 77,000. AID 624255;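 active = mean inhibition above about 93%, with at least 55% of replicates each passing it, limit read from the data, passing the limit was not always enough; inconclusive = only one of those two conditions holds; inactive = neither condition holds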
* = called active by the depositor; ? = inconclusive; . = no result given; ! = repeats disagree. In the library only some 6.8% were active in any assay of this set; here they are far more common.

SMILES	Pf Dd2 growth	C diff growth	T cruzi growth
COc1cccc(S(=O)(=O)N(C)C[C@@H]2Oc3cc(Br)ccc3S(=O)(=O)N([C@@H](C)CO)C[C@@H]2C)c1	-56	7	.
CN(C)CC(=O)N[C@H]1CC[C@H](CCNC(=O)Nc2ccc(C(F)(F)F)cc2)O[C@H]1CO	21	-94*	-37
C/C=C/c1ccc([C@H]2[C@@H](CO)N3CCCCN(S(=O)(=O)c4ccc(OC)cc4)C[C@H]23)cc1	-70	21	85
C[C@H]1CN([C@@H](C)CO)C(=O)Cc2cc(NC(=O)CCCCCC(=O)Nc3ccccc3N)ccc2O[C@H]1CN(C)Cc1ccc(Cl)c(Cl)c1	-58	-7	85
C[C@@H]1CCCCO[C@H](CN(C)S(=O)(=O)c2ccccc2)[C@H](C)CN([C@@H](C)CO)C(=O)c2cc(NC(=O)C3CCCCC3)ccc2O1	-73	-3	38
COc1ccc(S(=O)(=O)N(C)C[C@H]2Oc3cc(-c4cccc(F)c4)ccc3S(=O)(=O)N([C@H](C)CO)C[C@@H]2C)cc1	-72	1	.
O=C(c1ccc(F)cc1)N1CC(=O)N2[C@H](CO)[C@H](c3ccc(C#Cc4ccc(F)cc4)cc3)[C@H]2C1	-91*	9	.
CN(C)CCCNC(=O)C[C@@H]1CC[C@H]2[C@@H](COc3ccc(NC(=O)c4ccccc4F)cc3C(=O)N2C)O1	4	-2	-5
COc1ccc2c3c([nH]c2c1)[C@@H](CO)N(C(=O)c1cccc(F)c1)CC31CCN(C(=O)c2ccccc2)CC1	-88*	4	.
COc1ccc(CNC(=O)C[C@@H]2C[C@@H]3c4cc(NC(=O)CC5CC5)ccc4O[C@@H]3[C@H](CO)O2)cc1	19	-2	5
CCCC(=O)Nc1ccc2c(c1)C(=O)N(C)[C@@H]1CC[C@@H](CC(=O)NCC3CCCCC3)O[C@H]1CO2	-13	-3	-1
C[C@H]1CN([C@@H](C)CO)C(=O)Cc2cc(NC(=O)Nc3cccc4ccccc34)ccc2O[C@@H]1CN(C)Cc1ccc2c(c1)OCO2	-9	-5	37
COc1ccc(S(=O)(=O)N(C)C[C@@H]2OCCCC[C@@H](C)Oc3ccc(NC(=O)CCC(F)(F)F)cc3C(=O)N([C@@H](C)CO)C[C@@H]2C)cc1	-81*	11	46
C[C@@H]1CN([C@H](C)CO)C(=O)c2cccc(NC(=O)NC3CCCCC3)c2O[C@@H]1CN(C)Cc1ccc(C(=O)Nc2ccccc2N)cc1	-84*	.	77
COc1ccccc1C#Cc1ccc([C@H]2[C@@H](CO)N(C(=O)C3CCCC3)[C@H]2C#N)cc1	-27	-2	.
C[C@@H]1CN([C@@H](C)CO)C(=O)c2cccc(NC(=O)c3nc4ccccc4s3)c2O[C@H]1CN(C)C(=O)Nc1ccc(C(F)(F)F)cc1	-90*	-1	88
C[C@H](CO)N1C[C@H](C)[C@@H](CN(C)S(=O)(=O)c2cn(C)cn2)Oc2cc(C#Cc3cccc(F)c3)ccc2S1(=O)=O	-67	0	47
CN1C(=O)c2cc(NC(=O)c3cnccn3)ccc2OC[C@H]2O[C@@H](CC(=O)NC3CCC3)CC[C@@H]21	-5	-3	13
COc1ccc(NC(=O)Nc2ccc3c(c2)C(=O)N([C@H](C)CO)C[C@@H](C)[C@@H](CN(C)S(=O)(=O)c2ccc(F)cc2)OCCCC[C@H](C)O3)cc1	-30	3	4
COc1ccc(-c2ccc3c(c2)O[C@H](CN(C)CC2CCOCC2)[C@@H](C)CN([C@@H](C)CO)S3(=O)=O)cc1	-13	-9	41
Cc1ccccc1-c1ccc(C2[C@H]3CNC[C@@H]2N3C(=O)Nc2ccc(C(F)(F)F)cc2)cc1 (stereo partly drawn)	14	-96*	.
CC(=O)N(C)C[C@H]1[C@H](c2ccc(C3=CCCC3)cc2)[C@H](CO)N1CC1CC1	-34	-3	12
C[C@H](CO)N1C[C@H](C)[C@@H](CN(C)C(=O)Nc2ccc(C(F)(F)F)cc2)Oc2ccc(NC(=O)Nc3ccc4c(c3)OCO4)cc2CC1=O	-23	10	30
Cc1noc(C)c1S(=O)(=O)Nc1ccc2c(c1)C(=O)N([C@H](C)CO)C[C@@H](C)[C@@H](CN(C)S(=O)(=O)c1ccc(Cl)cc1)OCCCC[C@H](C)O2	-88*	9	82
COc1ccc(S(=O)(=O)N(C)C[C@H]2Oc3ccc(NC(=O)Cn4cnnn4)cc3C(=O)N([C@H](C)CO)C[C@H]2C)cc1	-8	-1	50
SMILES	Pf Dd2 growth	C diff growth	T cruzi growth
CCCNC(=O)N[C@H]1C=C[C@H](CC(=O)N2CCN(C)CC2)O[C@H]1CO	-2	.	-19
C[C@@H]1CN([C@@H](C)CO)C(=O)c2cc(NC(=O)CCN3CCOCC3)ccc2O[C@@H]1CN(C)CC1CC1	17	0	37
COc1ccc2c3c([nH]c2c1)[C@H](CO)N(C(=O)Cc1ccccc1)CC31CCN(C(=O)Nc2ccccc2F)CC1	-91*	2	.
Cc1ccc(S(=O)(=O)Nc2ccc3c(c2)CC(=O)N([C@H](C)CO)C[C@H](C)[C@@H](CN(C)Cc2ccc(C(=O)Nc4ccccc4N)cc2)O3)cc1	-85*	0	.
COc1ccccc1C#Cc1ccc([C@@H]2[C@@H](CO)N(C(=O)C3CCCC3)[C@H]2C#N)cc1	-88*	16	.
CO[C@@H]1CN(C)C(=O)c2ccc(NC(=O)Nc3cccc(Cl)c3)cc2OC[C@@H](C)NC[C@H]1C	-84*	.	-92
C[C@@H]1CCCCO[C@@H](CN(C)C(=O)NC2CCCCC2)[C@H](C)CN([C@@H](C)CO)C(=O)c2cc(NC(=O)Nc3cccc4ccccc34)ccc2O1	-31	-7	82
C[C@@H]1CCCCO[C@H](CN(C)C(=O)NC2CCCCC2)[C@@H](C)CN([C@@H](C)CO)C(=O)c2cc(NC(=O)Nc3ccc(C(F)(F)F)cc3)ccc2O1	-83*	10	87
Cc1ccc(-c2ccc(C3[C@@H]4CN(C(=O)Nc5ccc(C(F)(F)F)cc5)C[C@H]3N4)cc2)cc1 (stereo partly drawn)	-85*	-92*!	.
O=C(N[C@H]1CC[C@@H](CCNC(=O)C2CCOCC2)O[C@@H]1CO)c1ccncc1	11	.	11
C[C@@H]1CN([C@H](C)CO)C(=O)c2cccc(NS(C)(=O)=O)c2O[C@H]1CN(C)Cc1ccc(C(=O)O)cc1	25	-5	21
COCC(=O)N1CCCCN2[C@H](C1)[C@H](c1ccc(-c3ccc(OC)cc3)cc1)[C@@H]2CO	12	0	79
C[C@@H]1CCCCO[C@@H](CN(C)Cc2ccc(C(F)(F)F)cc2)[C@@H](C)CN([C@@H](C)CO)C(=O)c2cc(NC(=O)Nc3ccc4c(c3)OCO4)ccc2O1	-8	.	85
C[C@@H]1CCCCO[C@@H](CN(C)C(=O)Nc2ccc3c(c2)OCO3)[C@H](C)CN([C@@H](C)CO)C(=O)c2cc(NC(=O)CCCN(C)C)ccc2O1	-36	6	55
COc1ccc(NC(=O)N(C)C[C@@H]2OCCCC[C@H](C)Oc3ccc(NC(=O)c4ccccc4)cc3C(=O)N([C@@H](C)CO)C[C@@H]2C)cc1	-84*	-3	48
O=C(N[C@H]1CC[C@@H](CCn2cc(C3(O)CCCC3)nn2)O[C@H]1CO)C1CCOCC1	-1	.	42
